About 2,000 (36%) of roughly 5,500 compounds were called active. About 18% were inconclusive and are not listed. Rule as the data show it: active = normalized growth mostly below about 0.91 (no sharp cut-off); inconclusive = no clear call, values can overlap the other calls; inactive = mostly above about 0.92. The list shows a part of the results.
Assay: chemical genetic growth profiling, strain panel (AID 1159580);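 also: tested at 20 µM; growth read once vehicle control cultures reached saturation at 30 °C; 1 = growth at the plate median or of vehicle wells; lower values mean less growth of the strain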
Conditions: growth OD

Measured: normalized growth

COc1cc(-c2coc3cc(OCc4ccccc4)c(OC)c(O)c3c2=O)cc(OCc2ccccc2)c1OC
inactive: S. cerevisiae deletion strains, locus YAL013W, strain DEP1, active compounds read low 1.04 | S. cerevisiae deletion strains, locus YBR021W, strain FUR4, active compounds read low 1.01 | S. cerevisiae deletion strains, locus YBR229C, strain ROT2, active compounds read low 0.995 | S. cerevisiae deletion strains, locus YCL029C, strain bik1, active compounds read low 0.981 | S. cerevisiae deletion strains, locus YDL035C, strain GPR1, active compounds read low 1.03 | S. cerevisiae deletion strains, locus YDL074C, strain BRE1, active compounds read low 1.02 | S. cerevisiae deletion strains, locus YDL101C, strain DUN1, active compounds read low 0.99 | S. cerevisiae deletion strains, locus YDL185W, strain tfp1, active compounds read low 0.989 | S. cerevisiae deletion strains, locus YDL192W, strain arf1, active compounds read low 0.981 | S. cerevisiae deletion strains, locus YDR101C, strain arx1, active compounds read low 0.991 | S. cerevisiae deletion strains, locus YDR150W, strain NUM1, active compounds read low 1.01 | S. cerevisiae deletion strains, locus YDR162C, strain NBP2, active compounds read low 1.02 | S. cerevisiae deletion strains, locus YDR318W, strain mcm21, active compounds read low 0.992 | S. cerevisiae deletion strains, locus YDR388W, active compounds read low 0.981 | S. cerevisiae deletion strains, locus YDR502C, strain sam2, active compounds read low 0.991 | S. cerevisiae deletion strains, locus YEL061C, strain CIN8, active compounds read low 1.01 | S. cerevisiae deletion strains, locus YER110C, active compounds read low 0.974 | S. cerevisiae deletion strains, locus YER155C, strain BEM2, active compounds read low 0.999 | S. cerevisiae deletion strains, locus YER167W, strain BCK2, active compounds read low 1 | S. cerevisiae deletion strains, locus YGL078C, strain dbp3, active compounds read low 0.988 | S. cerevisiae deletion strains, locus YGL086W, strain mad1, active compounds read low 0.975 | S. cerevisiae deletion strains, locus YGL248W, strain PDE1, active compounds read low 0.973 | S. cerevisiae deletion strains, locus YGR078C, strain PAC10, active compounds read low 1 | S. cerevisiae deletion strains, locus YGR135W, strain pre9, active compounds read low 0.986 | S. cerevisiae deletion strains, locus YGR229C, strain SMI1, active compounds read low 1.04 | S. cerevisiae deletion strains, locus YGR252W, strain gcn5, active compounds read low 1.07 | S. cerevisiae deletion strains, locus YHR030C, strain SLT2, active compounds read low 0.989 | S. cerevisiae deletion strains, locus YHR079C, strain IRE1 (second series), active compounds read low 0.98 | S. cerevisiae deletion strains, locus YHR094C, strain hxt1, active compounds read low 0.978 | S. cerevisiae deletion strains, locus YHR129C, strain ARP1, active compounds read low 0.986 | S. cerevisiae deletion strains, locus YHR200W, strain rpn10, active compounds read low 0.988 | S. cerevisiae deletion strains, locus YIL066C, strain RNR3, active compounds read low 0.982 | S. cerevisiae deletion strains, locus YIL073C, strain SPO22, active compounds read low 0.969 | S. cerevisiae deletion strains, locus YIL125W, strain kgd1, active compounds read low 0.984 | S. cerevisiae deletion strains, locus YIR030C, strain dcg1, active compounds read low 0.988 | S. cerevisiae deletion strains, locus YJL095W, strain BCK1, active compounds read low 0.972 | S. cerevisiae deletion strains, locus YJL134W, strain LCB3, active compounds read low 0.993 | S. cerevisiae deletion strains, locus YJL168C, strain set2, active compounds read low 0.977 | S. cerevisiae deletion strains, locus YJL187C, strain SWE1 (second series), active compounds read low 0.968 | S. cerevisiae deletion strains, locus YJR043C, strain POL32, active compounds read low 1.04 | S. cerevisiae deletion strains, locus YJR075W, strain HOC1, active compounds read low 1.01 | S. cerevisiae deletion strains, locus YKL009W, strain mrt4, active compounds read low 0.968 | S. cerevisiae deletion strains, locus YKL068W, active compounds read low 0.992 | S. cerevisiae deletion strains, locus YKL085W, strain MDH1 (second series), active compounds read low 1.03 | S. cerevisiae deletion strains, locus YKL085W, strain MDH1, active compounds read low 1.03 | S. cerevisiae deletion strains, locus YKL190W, strain CNB1, active compounds read low 1.01 | S. cerevisiae deletion strains, locus YKR001C, strain vps1, active compounds read low 0.964 | S. cerevisiae deletion strains, locus YLR039C, strain RIC1, active compounds read low 1.05 | S. cerevisiae deletion strains, locus YLR058C, strain SHM2, active compounds read low 0.989 | S. cerevisiae deletion strains, locus YLR102C, strain apc9, active compounds read low 0.98 | S. cerevisiae deletion strains, locus YLR262C, strain YPT6, active compounds read low 1.08 | S. cerevisiae deletion strains, locus YLR268W, strain sec22, active compounds read low 0.967 | S. cerevisiae deletion strains, locus YLR330W, strain CHS5, active compounds read low 0.994 | S. cerevisiae deletion strains, locus YLR342W, strain FKS1 (second series), active compounds read low 1.02 | S. cerevisiae deletion strains, locus YLR371W, strain rom2, active compounds read low 0.97 | S. cerevisiae deletion strains, locus YLR418C, strain cdc73, active compounds read low 0.983 | S. cerevisiae deletion strains, locus YML016C, strain PPZ1, active compounds read low 0.991 | S. cerevisiae deletion strains, locus YML032C, strain rad52, active compounds read low 1 | S. cerevisiae deletion strains, locus YML124C, strain tub3, active compounds read low 0.983 | S. cerevisiae deletion strains, locus YMR078C, strain ctf18, active compounds read low 0.975 | S. cerevisiae deletion strains, locus YMR223W, strain ubp8, active compounds read low 0.99 | S. cerevisiae deletion strains, locus YMR307W, strain GAS1, active compounds read low 1.12 | S. cerevisiae deletion strains, locus YNL067W, strain RPL9B, active compounds read low 0.984 | S. cerevisiae deletion strains, locus YNL233W, strain BNI4, active compounds read low 0.977 | S. cerevisiae deletion strains, locus YNL250W, strain rad50, active compounds read low 0.971 | S. cerevisiae deletion strains, locus YNL271C, strain bni1, active compounds read low 0.981 | S. cerevisiae deletion strains, locus YNL298W, strain CLA4, active compounds read low 0.982 | S. cerevisiae deletion strains, locus YNL307C, strain MCK1, active compounds read low 0.969 | S. cerevisiae deletion strains, locus YNL322C, strain KRE1, active compounds read low 0.999 | S. cerevisiae deletion strains, locus YNR052C, strain pop2, active compounds read low 0.991 | S. cerevisiae deletion strains, locus YOL006C, strain TOP1, active compounds read low 0.936 | S. cerevisiae deletion strains, locus YOL012C, strain htz1 0.883 | S. cerevisiae deletion strains, locus YOL147C, strain pex11, active compounds read low 0.989 | S. cerevisiae deletion strains, locus YOR061W, strain CKA2, active compounds read low 0.989 | S. cerevisiae deletion strains, locus YOR069W, strain VPS5, active compounds read low 0.99 | S. cerevisiae deletion strains, locus YOR136W, strain idh2, active compounds read low 0.98 | S. cerevisiae deletion strains, locus YOR144C, strain elg1, active compounds read low 1 | S. cerevisiae deletion strains, locus YOR184W, strain ser1, active compounds read low 0.979 | S. cerevisiae deletion strains, locus YOR316C, strain cot1, active compounds read low 0.981 | S. cerevisiae deletion strains, locus YPL055C, strain LGE1, active compounds read low 0.987 | S. cerevisiae deletion strains, locus YPR119W, strain clb2, active compounds read low 0.981 | S. cerevisiae deletion strains, locus YPR141C, strain kar3, active compounds read low 0.963 | S. cerevisiae deletion strains, locus YPR163C, strain tif3, active compounds read low 0.989 | S. cerevisiae deletion strains, locus YPR167C, strain met16, active compounds read low 0.988 | S. cerevisiae deletion strains, strain wtn01, active compounds read low 0.981 | S. cerevisiae strains, strain wild type, active compounds read low 1
